Laboratory results reported in PubChem BioAssay.
Several values for one entry are separate records, joined by “and”; a condition that tells them apart may be missing. Equal values may be shown once. Activity calls are given as the source filed them.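 Rule for the calls, unless noted: active = normalized viability below 100% at a tested concentration; inactive = the rest.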

Legend:
[1] = Wnt pathway potentiators raising nuclear beta-catenin – imaging, WNT3A-conditioned medium, mouse C2C12, NPC library, primary screen (AID 1117326; in the data active = nuclear beta-catenin stimulation mostly above about 4.2%, no sharp cut-off; inactive = mostly below about 10%); conditions: stronger effect = higher value
[2] = stimulators of insulin release from INS-1E, primary screen, cell-based, 5 mM glucose, NPC library (AID 1117329;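 active = compound raises insulin release from rat beta cells at 5 mM glucose, no numeric limit stated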); conditions: rat INS-1E insulin secretion, at 10 µM, stronger effect = higher value
[3] = growth inhibition of GSK3B-pretreated HCT116 cells – cell-based, CellTiter-Glo, 0.2 to 20 µM (AID 1117336;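 active = compounds lowering colon cancer cell viability after pretreatment blocking the GSK3B kinase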); conditions: HCT116 viability after GSK3B inhibitor, at 20 µM, stronger effect = higher value
[4] = inhibition of endothelial tube formation, primary screen, imaging, VEGF stimulated, CD31 staining, tube area, NPC library (AID 1117340;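 active = compound that reduces growth-factor-driven endothelial tube area in a mixed cell culture, no cutoff stated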); conditions: VEGF-stimulated ADSC/ECFC co-culture, at 10 µM, stronger effect = higher value
[5] = GLP1 release stimulators, primary, NCI-H716, NPC library (AID 1117341;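 active = compound raises GLP1 secretion from the human gut endocrine cells, with no numeric limit stated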); conditions: NCI-H716 cells, at 10 µM, stronger effect = higher value
[6] = HCT116 colon cancer cell growth inhibition, primary screen, CellTiter-Glo luminescence, NPC library (AID 1117342;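 active = compounds that lower survival of HCT116 colon cancer cells in the luminescence readout, no numeric limit stated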); conditions: at 20 µM (top of the series)
[7] = reduced SW480 viability measured with CellTiter-Glo, NPC library, primary (AID 1117343;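 active = compounds that lower viability of the colon cancer cells in the luminescence readout, with no numeric limit stated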); conditions: CellTiter-Glo luminescence; at 20 µM (top of the series)
[8] = NPC library primary testing for decreased DLD-1 cell viability via CellTiter-Glo (AID 1117346;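 active = compounds that lower survival of DLD-1 colon cancer cells in the luminescence readout, no cutoff given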); conditions: DLD-1 viability, CellTiter-Glo luminescence; at 20 µM (top of the series)
[9] = biological target: 6-phosphogluconate dehydrogenase, decarboxylating (Homo sapiens) (UniProt P52209); experiment: inhibition of human phosphogluconate dehydrogenase – biochemical, recombinant enzyme, NADPH absorbance, primary screen (AID 1159550;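 active = at least 20% inhibition of 6-phosphogluconate dehydrogenase activity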); conditions: recombinant 6PGD, NADPH absorbance 341 nm; at 10 µM; stronger effect = higher value
[10] = EMT-state selective cytotoxicity in co-culture – imaging, PC-3E GFP, TEM4-18 mCherry, primary screen (AID 1345086;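 active = compounds killing one labelled cell type while sparing the other, by normalised counts and ratio limits, not self-fluorescent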;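 for all read-outs here: cells exposed to compound for 72 h before imaging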;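 for red/green cell ratio (normalised): normalised mesenchymal count divided by normalised epithelial count so high means epithelial killing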); conditions: PC-3E GFP / TEM4-18 mCherry co-culture, imaging cell counts, at 1 µM; for red/green cell ratio (normalised): actives lie on both sides, counts scaled to control wells, 1 = unselective
[11] = MELAS cybrid and Rieske KO viability enhancers – cell-based, MELAS cybrids, Rieske KO mouse fibroblasts, CellTiter-Glo, primary screen (AID 1508586;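 active = mean z-score across replicates of 1.96 or higher in either the MELAS or the Rieske mutant cell line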;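 note: z relative to plate mean and SD of compound and empty wells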); conditions: low glucose
[12] = drug combination growth inhibition, ovarian cancer – cell-based, oncology-focused library, rucaparib conditional, profiling panel (AID 1508598); conditions: patient-derived ovarian cancer cells, CellTiter-Glo viability, 144 h, stronger effect = lower value
[13] = biological target: NAD(+) hydrolase SARM1 (Homo sapiens) (UniProt Q6SZW1); experiment: blocking NAD cleavage by SARM1 SAM-TIR – cell lysate, NAD-Glo luminescence (AID 1508614;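 active = compound whose remaining NAD level is above about 45 nM, limit read from the data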;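 note: higher remaining NAD means stronger inhibition of SARM1 NADase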); conditions: SAM-TIR HEK293T lysate NADase, at 1 µM, stronger effect = higher value
F380Y = experiment: BK channel mutant inhibitors and activators – cell-based, U2OS BacMam, thallium flux, beta subunits, selectivity assay, profiling panel (AID 1259406;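 active = thallium flux through the channel raised or lowered by more than 3 SD from vehicle-only wells, actives on both sides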;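 note: initial slope of Thallos dye fluorescence rise after thallium is added; log ratio against the mean of 0.3% DMSO vehicle wells on the same plate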); conditions: U2OS BacMam BK variants, at 30 µM
F380Y/beta1 = experiment: as above; conditions: U2OS BacMam BK variants, at 30 µM
F380Y/beta2Delta = experiment: as above; conditions: U2OS BacMam BK variants, at 30 µM
F380Y/beta4 = experiment: as above; conditions: U2OS BacMam BK variants, at 30 µM
[14] = biological target: Calcium-activated potassium channel subunit alpha-1 (Homo sapiens) + Leucine-rich repeat-containing protein 26 (Homo sapiens) (UniProt Q12791+Q2I0M4); experiment: as above; conditions: U2OS BacMam BK variants, F380Y/Slo1WT/gamma1, at 30 µM
R275C = experiment: as above; conditions: U2OS BacMam BK variants, at 30 µM
[15] = measured here: epithelial PC-3E GFP cell survival
[16] = measured here: mesenchymal TEM4-18 mCherry cell survival
[17] = MELAS cybrid survival, CellTiter-Glo 48 h, stronger effect = higher value
[18] = Rieske KO mouse fibroblast survival, CellTiter-Glo 72 h

Sequence of Calcium-activated potassium channel subunit alpha-1 (Homo sapiens) + Leucine-rich repeat-containing protein 26 (Homo sapiens) (Q2I0M4 whole entry, looked up, one chain of several): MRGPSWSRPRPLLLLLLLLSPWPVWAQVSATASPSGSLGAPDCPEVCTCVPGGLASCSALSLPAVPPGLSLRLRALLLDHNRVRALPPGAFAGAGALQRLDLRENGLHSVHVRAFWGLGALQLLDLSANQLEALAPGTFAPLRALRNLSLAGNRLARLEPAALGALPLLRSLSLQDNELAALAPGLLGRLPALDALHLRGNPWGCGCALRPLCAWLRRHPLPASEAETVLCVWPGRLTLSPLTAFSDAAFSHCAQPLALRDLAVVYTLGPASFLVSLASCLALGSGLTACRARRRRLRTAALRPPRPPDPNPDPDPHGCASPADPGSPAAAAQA
Sequence of 6-phosphogluconate dehydrogenase, decarboxylating (Homo sapiens) (P52209 whole entry, looked up): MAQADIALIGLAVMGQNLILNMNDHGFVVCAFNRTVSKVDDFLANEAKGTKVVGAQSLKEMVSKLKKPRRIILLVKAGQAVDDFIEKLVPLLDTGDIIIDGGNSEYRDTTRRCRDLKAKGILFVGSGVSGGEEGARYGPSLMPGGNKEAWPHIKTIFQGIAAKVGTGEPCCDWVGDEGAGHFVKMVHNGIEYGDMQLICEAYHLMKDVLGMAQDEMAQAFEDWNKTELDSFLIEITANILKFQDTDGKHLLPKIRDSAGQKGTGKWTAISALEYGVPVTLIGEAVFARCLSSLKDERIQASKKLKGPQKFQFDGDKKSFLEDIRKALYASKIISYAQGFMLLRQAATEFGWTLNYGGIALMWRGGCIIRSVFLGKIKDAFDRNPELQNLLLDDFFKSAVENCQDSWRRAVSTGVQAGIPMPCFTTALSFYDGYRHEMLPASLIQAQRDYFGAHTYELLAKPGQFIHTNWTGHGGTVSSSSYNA
Sequence of NAD(+) hydrolase SARM1 (Homo sapiens) (Q6SZW1 whole entry, looked up): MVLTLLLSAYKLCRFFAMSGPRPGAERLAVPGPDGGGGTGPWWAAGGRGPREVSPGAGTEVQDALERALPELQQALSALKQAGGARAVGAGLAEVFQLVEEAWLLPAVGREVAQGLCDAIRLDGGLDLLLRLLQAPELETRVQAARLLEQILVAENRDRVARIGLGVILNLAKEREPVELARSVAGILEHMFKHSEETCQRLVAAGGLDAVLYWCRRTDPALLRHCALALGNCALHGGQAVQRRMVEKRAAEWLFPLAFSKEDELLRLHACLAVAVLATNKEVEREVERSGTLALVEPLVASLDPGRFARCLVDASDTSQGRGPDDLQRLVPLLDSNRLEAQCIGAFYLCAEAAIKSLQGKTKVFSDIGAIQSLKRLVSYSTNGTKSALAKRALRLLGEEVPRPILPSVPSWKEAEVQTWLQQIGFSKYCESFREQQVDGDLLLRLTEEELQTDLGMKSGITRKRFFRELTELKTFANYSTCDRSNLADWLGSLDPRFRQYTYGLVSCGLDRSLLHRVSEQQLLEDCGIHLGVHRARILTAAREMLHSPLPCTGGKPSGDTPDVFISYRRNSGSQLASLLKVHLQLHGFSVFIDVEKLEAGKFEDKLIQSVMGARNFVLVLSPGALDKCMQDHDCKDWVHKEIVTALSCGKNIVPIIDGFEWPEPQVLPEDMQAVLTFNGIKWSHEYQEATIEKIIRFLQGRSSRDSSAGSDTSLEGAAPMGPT

CN(CCOc1ccc(CC2SC(=O)NC2=O)cc1)c1ccccn1 (stereo unspecified)
inactive: nuclear beta-catenin stimulation ([1]; at 10 µM) 4.7% | insulin secretion stimulation [2] -0.5% | viability decrease [3] -166% | tube area decrease [4] -11.1% | GLP1 secretion stimulation [5] -2.5% | inhibition of viability [6] -4.27% | viability decrease (inhibition) [7] 17.9% | viability decrease (inhibition) [8] -28.4% | inhibition [9] -0.784% | red/green cell ratio (normalised) [10] 0.92 | z-score [11, 17] -0.369 and -0.527 | viability ([12]; at 0.000305 µM, OCI-C5x cells, with rucaparib 10 µM, 100% = cells with rucaparib alone) 112% | viability ([12]; at 0.000305 µM, OCI-C5x cells, without rucaparib) 124% | viability ([12]; at 0.00122 µM, OCI-C5x cells, with rucaparib 10 µM, 100% = cells with rucaparib alone) 116% | viability ([12]; at 0.00122 µM, OCI-C5x cells, without rucaparib) 133% | viability ([12]; at 0.00122 µM, OCI-P5x cells, with rucaparib 20 µM, 100% = cells with rucaparib alone) 104% | viability ([12]; at 0.00122 µM, OCI-P5x cells, without rucaparib) 108% | viability ([12]; at 0.00488 µM, OCI-C5x cells, with rucaparib 10 µM, 100% = cells with rucaparib alone) 123% | viability ([12]; at 0.00488 µM, OCI-C5x cells, without rucaparib) 129% | viability ([12]; at 0.00488 µM, OCI-P5x cells, without rucaparib) 106% | viability ([12]; at 0.0195 µM, OCI-C5x cells, with rucaparib 10 µM, 100% = cells with rucaparib alone) 114% | viability ([12]; at 0.0195 µM, OCI-C5x cells, without rucaparib) 137% | viability ([12]; at 0.0195 µM, OCI-P5x cells, with rucaparib 20 µM, 100% = cells with rucaparib alone) 108% | viability ([12]; at 0.0195 µM, OCI-P5x cells, without rucaparib) 116% | viability ([12]; at 0.0781 µM, OCI-C5x cells, with rucaparib 10 µM, 100% = cells with rucaparib alone) 106% | viability ([12]; at 0.0781 µM, OCI-C5x cells, without rucaparib) 128% | viability ([12]; at 0.0781 µM, OCI-P5x cells, with rucaparib 20 µM, 100% = cells with rucaparib alone) 103% | viability ([12]; at 0.0781 µM, OCI-P5x cells, without rucaparib) 113% | viability ([12]; at 0.313 µM, OCI-C5x cells, with rucaparib 10 µM, 100% = cells with rucaparib alone) 110% | viability ([12]; at 0.313 µM, OCI-C5x cells, without rucaparib) 148% | viability ([12]; at 0.313 µM, OCI-P5x cells, with rucaparib 20 µM, 100% = cells with rucaparib alone) 106% | viability ([12]; at 0.313 µM, OCI-P5x cells, without rucaparib) 119% | viability ([12]; at 1.25 µM, OCI-C5x cells, with rucaparib 10 µM, 100% = cells with rucaparib alone) 107% | viability ([12]; at 1.25 µM, OCI-C5x cells, without rucaparib) 131% | viability ([12]; at 1.25 µM, OCI-P5x cells, with rucaparib 20 µM, 100% = cells with rucaparib alone) 101% | viability ([12]; at 1.25 µM, OCI-P5x cells, without rucaparib) 115% | viability ([12]; at 5 µM, OCI-C5x cells, with rucaparib 10 µM, 100% = cells with rucaparib alone) 106% | viability ([12]; at 5 µM, OCI-C5x cells, without rucaparib) 133% | viability ([12]; at 5 µM, OCI-P5x cells, with rucaparib 20 µM, 100% = cells with rucaparib alone) 103% | viability ([12]; at 5 µM, OCI-P5x cells, without rucaparib) 116% | remaining NAD [13] 10 nM | log fold change Tl+ flux (F380Y) -0.00159 and 0.0548 | log fold change Tl+ flux (F380Y/beta2Delta) -0.0425 and 0.0999 | log fold change Tl+ flux (F380Y/beta4) -0.0318 and 0.0667 | log fold change Tl+ flux [14] -0.00356 and 0.0332 | log fold change Tl+ flux (R275C) 0.0457 and 0.0237
0.76 and -1.4: z-score [11, 18]
0.1%: nuclear beta-catenin stimulation ([1]; stimulation, at 2 µM)
1.5: normalised cell number [10, 16]
active: viability ([12]; at 0.000305 µM, OCI-P5x cells, with rucaparib 20 µM, 100% = cells with rucaparib alone) 91.6% | viability ([12]; at 0.000305 µM, OCI-P5x cells, without rucaparib) 99.1% | viability ([12]; at 0.00488 µM, OCI-P5x cells, with rucaparib 20 µM, 100% = cells with rucaparib alone) 96.3% | log fold change Tl+ flux (F380Y/beta1) 0.17 and 0.199
1.63: normalised cell number [10, 15]

NC(=O)c1cnccn1
1.03: normalised cell number [10, 16]
-1 and -0.0443: z-score [11, 18]
active: log fold change Tl+ flux (F380Y/beta2Delta) -0.0799
inactive: nuclear beta-catenin stimulation ([1]; at 10 µM) -0.1% | insulin secretion stimulation [2] -1.9% | viability decrease [3] 0.65% | tube area decrease [4] 14.5% | GLP1 secretion stimulation [5] 3.1% | inhibition of viability [6] -20.7% | viability decrease (inhibition) [7] -1.8% | viability decrease (inhibition) [8] -1.9% | inhibition [9] -8.25% | red/green cell ratio (normalised) [10] 1.13 | z-score [11, 17] -0.184 and 0.644 | remaining NAD [13] 10 nM | log fold change Tl+ flux (F380Y) -0.0194 | log fold change Tl+ flux (F380Y/beta1) 0.0317 | log fold change Tl+ flux (F380Y/beta4) 0.0145 | log fold change Tl+ flux [14] -0.0208 | log fold change Tl+ flux (R275C) -0.0218
0.91: normalised cell number [10, 15]
-0.7%: nuclear beta-catenin stimulation ([1]; stimulation, at 2 µM)
